Reference: PubChem BioAssay (NCATS)
Results filed as inconclusive are left out. Activity calls are given as the source filed them. Calls come from the whole dose curve; as a rule, active = well fitted curve in the direction sought with a large enough effect; inconclusive = small, poorly fitted or top-dose-only effect, or another doubt; inactive = no such curve, though single readings can be large; an effect the other way counts as inactive or inconclusive.

Tests used:
[1] = molecular target: Glutathione peroxidase 1 (Homo sapiens) (UniProt P07203); assay: Primary qHTS Assay for Inhibitors of Recombinant Selenoprotein Glutathione Peroxidase 1 (GPX1) (AID 1845191); note: nearly all actives have a fitted effect of over 65% in size; for activity, negative = inhibition: % is set by controls: 0 for no effect and ±100 for the full control effect
Chain of Glutathione peroxidase 1 (Homo sapiens) (P07203 whole entry, looked up): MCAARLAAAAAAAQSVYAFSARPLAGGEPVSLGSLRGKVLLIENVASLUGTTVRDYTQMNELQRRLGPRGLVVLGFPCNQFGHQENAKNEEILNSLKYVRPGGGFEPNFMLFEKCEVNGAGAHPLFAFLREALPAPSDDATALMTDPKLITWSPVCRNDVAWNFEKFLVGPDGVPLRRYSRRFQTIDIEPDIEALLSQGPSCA
Outline: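 GR-coupled readout: NADPH consumption tracked by fluorescence, ex 340/em 450 nm, at t=0 and after 15 min at RT. Final mix 10 nM GPX1, 1 mM GSH, 0.5 mM CHP, 0.5 mM NADPH, 100 nM GR, 0.01% BSA, following 30 min enzyme–compound preincubation.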

[2] = molecular target: Phospholipid hydroperoxide glutathione peroxidase GPX4 (Homo sapiens) (UniProt P36969); assay: Primary qHTS Assay for Inhibitors of Recombinant Selenoprotein Glutathione Peroxidase 4 (GPX4) (AID 1845192); note: nearly all actives have a fitted effect of over 65% in size; for activity change, negative = inhibition: series mostly up to about 50 µM; % is set by controls: 0 for no effect and ±100 for the full control effect
Chain of Phospholipid hydroperoxide glutathione peroxidase GPX4 (Homo sapiens) (P36969 whole entry, looked up): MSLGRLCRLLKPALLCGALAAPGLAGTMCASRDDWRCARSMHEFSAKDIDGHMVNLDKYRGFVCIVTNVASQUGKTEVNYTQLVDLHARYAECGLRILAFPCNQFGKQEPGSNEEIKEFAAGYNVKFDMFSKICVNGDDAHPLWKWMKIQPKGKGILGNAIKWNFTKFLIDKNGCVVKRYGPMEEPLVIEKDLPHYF
Outline: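 Steps: GPX4 plus compound, 30 min RT; add GR/GSH/NADPH master mix; start with cumene hydroperoxide; read 340/450 nm fluorescence at 0 and 15 min. Finals were 200 nM GPX4, 1 mM GSH, 0.5 mM CHP, 0.5 mM NADPH, 100 nM GR.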

[3] = molecular target: Luciferin 4-monooxygenase (Photinus pyralis) (UniProt P08659); assay: Primary firefly luciferase (FLuc) qHTS assay for identification of artifact compounds. (AID 1845220); note: nearly all actives have a fitted effect of over 60% in size;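 for activity change, negative = inhibition: series mostly up to about 54 µM; plate controls were DMSO vehicle for no effect and no enzyme for full effect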
Outline: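 Titrated compounds were incubated 15 min at RT, protected from light, with luciferin and ATP at 10 uM; reaction started with 10 nM FLuc, luminescence imaged at 5 min, and concentration-response fitted by Hill equation.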

[4] = Primary fluorescence-based thiol-reactive (MSTI) qHTS assay for identification of artifact compounds. (AID 1845221); note: nearly all actives have a fitted effect of over 65% in size; note: potency is the fitted concentration of half-maximal effect;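 for activity change, negative = thiol reactive: series mostly up to about 54 µM; thiol-reactive compounds lower the probe fluorescence signal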
Outline: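 MSTI probe at 4 uM final in 2% DMSO/PBS pH 7.4; compounds, 1 h at room temperature in dark. Fluorescence Ex/Em 525/598 nm, normalised to Acetyl-MSTI and MSTI, fitted to 4-parameter Hill.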

[5] = tested on: Nanoluciferase (engineered Oplophorus gracilirostris luciferase); assay: Primary Nanoluciferase (NLuc) qHTS assay for identification of artifact compounds. (AID 1845222);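 note: NLuc secreted into diluted conditioned medium of S16 cells; series mostly up to about 54 µM; 0% = DMSO and -100% = no enzyme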
Outline: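 qHTS format, against NLuc in S16 cell-conditioned medium. Nano-Glo substrate 1:100 was added after 15 min at room temperature. Luminescence was taken after a further 5 min.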

[6] = Primary redox qHTS assay for identification of artifact compounds. (AID 1845223);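 note: 0% = DMSO and 100% = reference compound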
Outline: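 Redox-cycling detection via DTT (250 uM final) oxidation coupled to Amplex Red (25 uM)/HRP (250 mU/mL) in HBSS. 15 min preincubation plus 30 min after DTT, room temperature. Ex/Em 525/598 nm; 4-parameter Hill fit against DMSO and 10 uM DA3003.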

O=C1COC2(CCN(S(=O)(=O)c3ccc(-c4ccc5cccnc5c4)cc3)CC2)CN1C1CC1
inactive: Potency [1] | Potency [2] | Potency [3] | Potency [4] | Potency [5]

C[C@@H]1O[C@@H](O[C@H]2[C@H](OC(=O)[C@]34CCC(C)(C)C[C@H]3C3=CCC5[C@@]6(C)C[C@H](O)[C@H](O[C@@H]7O[C@H](C(=O)O)[C@@H](O)[C@H](O)[C@H]7O)[C@@](C)(CO)C6[C@H](O)C[C@@]5(C)[C@]3(C)C[C@H]4O)O[C@@H](CO)[C@@H]2O)[C@H](O)[C@H](O)[C@H]1O[C@@H]1OC[C@@H](O)[C@H](O[C@H]2OC[C@](O)(CO)[C@H]2O)[C@H]1O (some centres undefined)
inactive: outcome [1] inactive [at 9.52 µM] | outcome [2] inactive [at 9.73 µM] | outcome [3] inactive [at 11.6 µM] | activity change, negative = thiol reactive [4] 391% [at 11.5 µM] | activity, negative = inhibition [5] 1.66% [at 11.6 µM]

C=C1C(=O)O[C@@H]2/C=C(/C)[C@@H](OC(C)=O)C/C=C(\C)C[C@@H](OC(=O)/C(=C/CO)CO)[C@@H]12
inactive: Potency [1] | Potency [2] | Potency [3] | Potency [4] | Potency [5]

C[C@@H]1O[C@@H](O[C@H]2CC[C@@]3(C)C(CC[C@]4(C)C3CC=C3[C@@H]5CC(C)(C)CC[C@]5(C(=O)O[C@@H]5O[C@H](CO)[C@@H](O)[C@H](O)[C@H]5O)CC[C@]34C)[C@]2(C)CO)[C@H](O)[C@H](O[C@@H]2O[C@H](CO)[C@@H](O)[C@H](O)[C@H]2O)[C@H]1O (some centres undefined)
inactive: Potency [1] | Potency [2] | outcome [3] inactive [at 11.6 µM] | activity change, negative = thiol reactive [4] 278% [at 11.5 µM] | activity, negative = inhibition [5] 2.95% [at 11.6 µM]

CC(=O)N[C@H]1[C@H](O[C@H]2CC[C@@]3(C)C(CC[C@]4(C)C3CC=C3C5CC(C)(C)CC[C@]5(C(=O)O)C(O)C[C@]34C)C2(C)C)O[C@H](CO[C@@H]2O[C@H](C)[C@H](O)[C@H](O)[C@H]2O[C@@H]2OC[C@@H](O)[C@H](O)[C@H]2O)[C@@H](O)[C@@H]1O (some centres undefined)
inactive: Potency [1] | Potency [2] | activity change, negative = inhibition [3] -2.09% [at 11.6 µM] | activity change, negative = thiol reactive [4] 111% [at 11.5 µM] | activity, negative = inhibition [5] 3.71% [at 11.6 µM]

COc1cc(C(N)=O)nc(-c2ccccn2)c1O
inactive: Potency [1] | Potency [2] | Potency [3] | Potency [5]
active: Potency [4] 23.8 µM

CN1CCN(C2CCN(C(=O)Nc3cc(Oc4ccc(NC(=O)C5(C(=O)Nc6ccc(F)cc6)CC5)c(F)c4)ccn3)CC2)CC1
inactive: Potency [1] | Potency [2] | Potency [3] | Potency [4] | Potency [5]

CCC/C=C\C=C/CCc1cc(O)c([C@@H]2O[C@H](CO)[C@@H](O)[C@H](O)[C@H]2O)c(O)c1C(=O)OC
inactive: Potency [1] | Potency [2] | Potency [3] | Potency [4] | Potency [5]

COCC(=O)NC/C=C/c1ccc2ncnc(Nc3ccc(Oc4ccc(C)nc4)c(C)c3)c2c1
inactive: Potency [1] | Potency [2] | Potency [3] | Potency [4] | Potency [5]

C=C(C)C(=O)O[C@H]1/C(C=O)=C\CC/C(CO)=C/[C@H]2OC(=O)C(=C)[C@@H]2[C@@H]1OC
inactive: Potency [1] | Potency [2] | Potency [3] | Potency [5]
active: Potency [4] 3.69 µM

CC1CCC/C=C/C(=O)c2c(O)cc(O)cc2CC(=O)O1 (centres undefined)
active: Potency [4] 11.9 µM
inactive: Potency [1] | Potency [2] | Potency [3] | Potency [5]

Cc1cc2c(c(=O)o1)C=C1CC[C@H]([C@H](C)Cn3cnc(=N)c4[nH]cnc43)C[C@@H]1O2
inactive: Potency [1] | Potency [2] | Potency [3] | Potency [4] | Potency [5]

COc1c(C(C)C)c(O)c(O)c2c1C(OC)[C@H]1OC(=O)[C@@]23CCCC(C)(C)[C@H]13 (some centres undefined)
inactive: Potency [1] | Potency [2] | Potency [3] | Potency [5]
active: Potency [4] 2.93 µM

COc1cc(C(C)C)c(Oc2cnc(N)nc2N)cc1I
inactive: Potency [1] | Potency [2] | Potency [3] | Potency [4] | Potency [5] | Potency [6]

O=C(c1ccc(OC(F)F)c(C#Cc2ccccn2)c1)N1Cc2cccnc2C1
inactive: Potency [1] | Potency [2] | Potency [3] | Potency [4] | Potency [5]

C=C1CC2OC(=O)C(COC)C2C(OC(=O)/C(C)=C\C)CC2(C)OC1=CC2=O (centres undefined)
inactive: Potency [1] | Potency [2] | Potency [3] | Potency [4] | Potency [5] | Potency [6]

O=C(Nc1ccccc1)N1CCC(Cc2cnc3ccccc3c2)CC1
inactive: Potency [1] | Potency [2] | Potency [3] | Potency [4] | Potency [5] | Potency [6]

CCNC(=O)c1noc(-c2cc(Cl)c(O)cc2O)c1-c1ccc(OC)cc1
inactive: Potency [1] | Potency [2] | Potency [3] | Potency [4] | Potency [5]

CNS(=O)(=O)c1ccccc1Nc1nc(Nc2ccc(N3CCN(C)CC3)cc2OC)ncc1Br
active: Potency [4] 2.67 µM
inactive: Potency [1] | Potency [2] | Potency [3] | Potency [5] | Potency [6]

Cc1cc(F)c(C(=O)Nc2cccc(-c3nncn3C(C)C)n2)cc1-n1cnc(C2CC2)c1
inactive: Potency [1] | Potency [2] | Potency [3] | Potency [4] | Potency [5]

CCc1cc2c(cc1CC)CC(NCC(O)c1ccc(O)c3[nH]c(=O)ccc13)C2 (centres undefined)
inactive: Potency [1] | Potency [2] | Potency [3] | Potency [4] | Potency [5]
